# ± gives the standard deviation.
# System: EfPiwi piRISC loaded with piRNA #1 (26 nt)
# Assay: pre-steady-state target cleavage rate (min^-1); auxiliary factor: 500 nM Ephydatia muelleri Gtsf1; guide: piRNA #1 5'p-UGAGGUAGUAGGUUGUAUAGUAUCCA; MIWI and MILI are mouse PIWI proteins and EfPiwi is from a freshwater sponge; tags in brackets are library labels; higher = faster piRNA-guided slicing of the target
# Summary of the method: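 Three pooled Cleave-'n-Seq trials supplied the data, with k3 capped at 0.0001 min^-1. In each, […] transcribed, DNA-blocked target RNA library and 1 nM active affinity-purified piRISC with one synthetic guide reacted in HEPES–potassium acetate buffer at 33 °C for 0–8 or 0–960 min, with or without 500 nM GTSF1 partner protein. Uncleaved targets were sequenced and normalised to depth and to weakly complementary targets. A burst-and-steady-state fit provided the pre-steady-state cleavage rate.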
row,Sequence,pre-steady-state target cleavage rate
1,GGAGUGGAGACUAUACAACCUACUACCUCA,0.0807 ± 0.031
2,GGAGUGCAUACUAUACAACCUUCUACCUCA,0.00467 ± 0.0029
3,GGAGAGGAUACUAUACAUGCUACUACCUCA,0.0065 ± 0.0032
4,GGAGACCUUACUAUACAACCUACUAUCUCA,0.00831 ± 0.0039
5,GGAGACCAUACUAAACAACCUACUACCUCA,0.0127 ± 0.0048
6,GGAGACCAUACUAUACACCCUACUACCUCA,0.00656 ± 0.0021
7,GGAGAGGAUACUAGACAACCUACUACCUCA,0.0121 ± 0.0055
8,GGAGACCUAUCUAUACAAGCUACUACGUCA,0.00274 ± 0.0026
9,GGAGAGGAUAACUAUACAACCUACUACCUCA,0.104 ± 0.039
10,GGAGUGGAUACUAAACAUCCUACUACCUCA,0.0059 ± 0.0024
11,GGAGACCUAUGUAGUACAACCUACUACCUCA,0.00368 ± 0.0031
12,GGAGUGGAUACUAUACAACCUACUACCGUCA,0.00748 ± 0.0027
13,GGAGACCAUACUAUACAACCUAACUACCUCA,0.00707 ± 0.0033
14,GGAGACGAUACUAUACAAGCUUCUACCUCA,0.0034 ± 0.0019
15,GGAGACCAUACUAUACAACGUACUACCUGA,0.00457 ± 0.0027
16,GGAGACCAUUCUAUACAACCUACAACCUCA,0.00312 ± 0.0031
17,GGAGAGGAUACAAUACAACCUACAACCUCA,0.00231 ± 0.0018
18,GGAGUGGAUAGUAUACAUCCUACUACCUCA,0.00444 ± 0.0024
19,GGAGACGAUACUAUCAACCUACUACCUCA,0.0106 ± 0.0051
20,GGAGACGAUACUAUACAACCAUCUACCUCA,0.00359 ± 0.001

row,Sequence,pre-steady-state target cleavage rate
1,GGAGUGGAUACUAUAUAACCUACUACCUCA,0.117 ± 0.045
2,GGAGACCAUACUAUUCAACCUACUACCUCA,0.0056 ± 0.0032
3,GGAGUGGAUACUAUACUAGCUACUACCUCA,0.0081 ± 0.0031
4,GGAGACCAUACUAAUACAACCUACUACCUCA,0.0159 ± 0.0066
5,GGAGAGCUAACUAUACAACCUACUACCUCA,0.00909 ± 0.0042
6,GGAGAGCAUACUAUUCAACCUACUACCUCA,0.00555 ± 0.0041
7,GGAGACCACACUAUACAACCUACUACCUCA,0.0344 ± 0.015
8,GGAGUGGUAUCUAUACAACCUACUACCUCA,0.0613 ± 0.023
9,GGAGAGGAUACUAUCCAACCUACUACCUCA,0.00889 ± 0.004
10,GGAGACCUAUCUCUACAACCUACUACCUCA,0.00937 ± 0.0045
11,GGAGUCGAUACUAUACAACCUAGUACCUCA,0.00334 ± 0.0014
12,GGAGUGGAUACAAUACAACCUUCUACCUCA,0.00456 ± 0.0022
13,GGAGAGGAUACUAUACAACCUUCUACCUCA,0.00778 ± 0.0039
14,GGAGACCAUUCUAUACAACCUACUUCCUCA,0.00372 ± 0.0035
15,GGAGAGGAUACUUAUCAACCUACUACCUCA,0.00553 ± 0.0043
16,GGAGAGGAUACUAAACAACCUACUACCACA,0.00277 ± 0.002
17,GGAGACGAUACUAAACAACCUACUUCCUCA,0.00245 ± 0.0022
18,GGAGAGGUAUACUAUACAACCUACUACCUCA,0.0588 ± 0.023
19,GGAGACGAUACUAUAGAACCUACUACCUGA,0.00292 ± 0.0011
20,GGAGUGGUUACUAUACAACCUAGUACCUCA,0.00359 ± 0.0015

# — the supplement of paper PMC10338343
